Most compounds without a hit are left out; they make up all but 2.4% or so of the library.
Cruzain noTriton: qHTS Assay for Promiscuous and Specific Inhibitors of Cruzain (without detergent); Potency, µM, for the others: max response, negative = inhibition, hits mostly inhibitors; Cruzipain (Trypanosoma cruzi), P25779; hit rate 2.3% among 200,000; purified cruzain, Z-FR-AMC fluorescence, no detergent;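 note: plate controls were enzyme without inhibitor for no effect and buffer without enzyme for full effect; nearly all actives have a fitted effect of over 40% in size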
Target sequence (P25779 123-467 limits assumed): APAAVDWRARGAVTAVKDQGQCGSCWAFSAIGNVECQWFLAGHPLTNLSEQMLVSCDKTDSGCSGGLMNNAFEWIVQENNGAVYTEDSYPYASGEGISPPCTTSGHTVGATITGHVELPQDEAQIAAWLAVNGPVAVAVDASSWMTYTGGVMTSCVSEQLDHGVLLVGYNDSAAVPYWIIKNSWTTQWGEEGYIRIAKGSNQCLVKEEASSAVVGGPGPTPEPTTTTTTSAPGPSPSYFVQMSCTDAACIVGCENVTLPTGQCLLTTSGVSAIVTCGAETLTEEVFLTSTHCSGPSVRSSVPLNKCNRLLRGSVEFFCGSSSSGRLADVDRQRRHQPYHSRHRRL
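Purified cruzain at 1.5 nM, pre-incubated 15 min with compound at room temperature in 100 mM sodium acetate pH 5.5, 5 mM DTT, 0.00005% Triton X-100. Reaction started with 2 uM Z-FR-AMC; AMC fluorescence increase over 60 s gives rate.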
Cruzain Triton: qHTS Assay for Promiscuous and Specific Inhibitors of Cruzain (with detergent) | Cruzipain (Trypanosoma cruzi), P25779 | purified cruzain, Z-FR-AMC fluorescence, 0.01% Triton | Potency, µM, without a hit: max response, negative = inhibition, actives largely listed as inhibitors | hit rate 0.43% among 200,000;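 note: plate controls were neutral wells for no effect and buffer without enzyme for full effect; nearly all actives have a fitted effect of over 40% in size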
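In this qHTS format, compounds are incubated with 1.5 nM cruzain for 15 min at room temperature before 2 uM Z-FR-AMC is added. Release of AMC is followed at 360/450 nm, and progress is taken as the 60 s fluorescence difference.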
An asterisk follows results filed as active; u = inconclusive. Calls come from the whole dose curve; as a rule, active = well fitted curve in the direction sought with a large enough effect; inconclusive = small, poorly fitted or top-dose-only effect, or another doubt; inactive = no such curve, though single readings can be large; an effect the other way counts as inactive or inconclusive. Potency is the fitted concentration of half-maximal effect.

SMILES | Cruzain noTriton | Cruzain Triton
CN(CCC(=O)O)S(=O)(=O)c1ccccc1 | -10% | 6%
CCOC(=O)c1c(Nc2ccc(Cl)cc2)sc(/C=C2\C=Nc3ccccc32)c1O | 7.9µM* | -3%
COc1cn(CC(=O)Nc2ccccc2)c(CN2CCCCC2)cc1=O | 14% | 2%
COc1ccc(CNC(=O)C(=O)Nc2c3c(nn2-c2ccccc2)CSC3)cc1 | 25µM* | -2%
CC(C)C(=O)NC(c1ccco1)c1ccc2cccnc2c1O (stereo not given) | -8% | 0%
COc1ccc2[nH]cc(CCNc3nc(-c4c(C)noc4C)nc4ccccc34)c2c1 | -6% | -7%
O=S(=O)(Nc1cccc(-c2ccc(N3CCCCC3)nn2)c1)c1ccc(Cl)s1 | u | -5%
C=CCn1c(COc2ccc(F)cc2)nnc1SCC(=O)N1CC(=O)Nc2ccccc21 | -4% | -1%
N#Cc1ccc(CS(=O)(=O)c2nnnn2-c2ccccc2)cc1 | 4% | 4%
CC(C)OC(=O)c1cc2ccccc2[nH]1 | -10% | -5%
N#Cc1c(Nc2ccccc2)sc(C(=O)c2ccccc2)c1N | -7% | -11%
CCCOc1ccc(/C=N/Nc2ccccc2[N+](=O)[O-])c(O)c1 | 10µM* | -6%
Cc1ccc(N/N=C(/Sc2nnnn2-c2ccccc2)C(=O)c2ccccc2)cc1 | 32µM* | -5%
Cc1nc(NC(=O)CC(C)C)sc1-c1csc(Nc2ccc(Cl)cc2)n1 | 13µM* | 2%
O=C(NCCc1nc2ccccc2n1Cc1ccc(F)cc1)c1ccco1 | 7% | -19%
COc1cc(NC(=O)C(NS(=O)(=O)c2ccc3c(c2)CCCC(=O)N3)C(C)C)cc(OC)c1 (stereo not given) | u | 1%
CCn1c(C(=O)NCc2ccccc2Br)cc2oc3ccccc3c21 | u | -7%
COc1ccc(NC(=O)CSc2nc(-c3ccccc3)[nH]c2-c2ccccc2)cc1OC | 14% | -6%
OC[C@@H](O)[C@@H](O)[C@@H](O)[C@@H](O)c1nc2ccc(Cl)cc2[nH]1 | 5% | 3%
CSc1cccc(NC(=O)c2cc3c(COC(C)=O)cnc(C)c3oc2=O)c1 | 2% | 0%
CCOC(=O)c1c(NC(=O)Nc2ccc(Cl)cc2)sc(C)c1C | 25µM* | -1%
O=C(N/N=C/C=C/c1ccccc1)c1cc2c(ccc3ccccc32)o1 | 10µM* | u
Cc1ccc(-n2ncc(C(=O)NCCc3ccsc3)c2C2CCN(C(=O)OC(C)(C)C)CC2)cc1C | u | -2%
COc1ccc(-c2cc(OC(=O)c3cccc(Cl)c3)c3c(C)oc(C)c3c(=O)c2)cc1 | 6% | -14%
CCN(CC)S(=O)(=O)c1ccc2c(c1)nc(CN(C)C(=O)Nc1ccc(C)c(Cl)c1)n2C | -5% | 6%
SMILES | Cruzain noTriton | Cruzain Triton
COc1ccc2c(c1)c(=O)c(S(=O)(=O)c1ccc(C)cc1)cn2Cc1ccccc1C | -20% | -6%
Cn1c(=O)c2cc(S(=O)(=O)NC(Cc3ccccc3)C(=O)Nc3ccc(F)cc3)ccc2n(C)c1=O (stereo not given) | -18% | -3%
CCn1cc(C(=O)NCc2ccccc2Cl)c(=O)c2cc(S(=O)(=O)N3CCCCC3)ccc21 | -5% | -1%
CN1C(=O)/C(=C/c2ccc3c(c2)OCO3)N=C1c1ccccc1 | -7% | -11%
CC(C)c1ccc(-c2noc(SCC(=O)N(C)c3ccc(F)cc3)n2)cc1 | 1% | 5%
O=C(CCN1CCc2ccccc2C(c2ccccc2)C1)c1ccc2c(c1)OCCO2 (stereo not given) | 16µM* | 28µM*
C=CCn1c(SCC(=O)N2CC(=O)Nc3ccccc32)nc2scc(-c3cccs3)c2c1=O | 10µM* | -2%
COCCNC(=S)NCCCNc1nc2cc3c(cc2cc1C#N)OCO3 | u | 18µM*
O=C1c2ccccc2C(Nc2ccc3c(c2)OCO3)N1Cc1ccc2c(c1)OCO2 (stereo not given) | 25µM* | -4%
COc1ccc(NC(=O)Cn2c(=O)n(CCc3ccccc3)c(=O)c3c4c(sc32)CCCC4)cc1 | -2% | -2%
O=[N+]([O-])c1ccc(N2CCN(S(=O)(=O)c3ccc(Cl)c(Cl)c3)CC2)cc1NCCN1CCOCC1 | 6% | -5%
NNc1nc(Nc2ccccc2)nc(N2CCCCC2)n1 | 13µM* | -11%
O=C(Cn1c(=O)n(Cc2ccc(C(=O)NCc3ccc4c(c3)OCO4)cc2)c(=O)c2ccccc21)Nc1ccccc1F | 13µM* | -2%
CCOc1ccc(S(=O)(=O)c2cn(Cc3cc(C)ccc3C)c3ccc(OCC)cc3c2=O)cc1 | 16µM* | -4%
CN(C)c1cccc(C(=O)OCc2cc(=O)oc3cc(O)ccc23)c1 | -7% | -15%
CCOc1ccc(C(=O)Nc2ccc(S(=O)(=O)Nc3nc(C)cc(C)n3)cc2)cc1OC | u | -3%
Nc1ccc(C(=O)OCC(=O)N2CCc3ccccc3C2)cc1[N+](=O)[O-] | 32µM* | -12%
COC(=O)N/N=C/c1cc(Cl)cc(Cl)c1OCc1ccccc1 | -10% | -7%
Cc1ccc(NC(=S)NC(NC(=O)C(C)(C)C)C(Cl)(Cl)Cl)c(C)c1 (stereo not given) | 10% | 4%
Cc1ccc(C)c(NC(=O)CSc2ncc(S(=O)(=O)c3ccc(C)c(Cl)c3)c(=O)[nH]2)c1 | 49% | -11%
Cc1ccc(-n2c(SCC(=O)N/N=C/c3c(C)nn(-c4ccccc4)c3C)nc3ccccc3c2=O)cc1 | -6% | -3%
CC(C)Oc1ccc(C(=O)N2CCC(c3nc4ccccc4o3)CC2)cc1 | 13% | -4%
O=C(Nc1nc(-c2ccc3ccccc3c2)cs1)C1CCN(S(=O)(=O)c2cccs2)CC1 | 3.2µM* | -2%
O=C(CCCn1c(=O)c2sccc2n(Cc2cccc(Cl)c2)c1=O)NCc1ccc2c(c1)OCO2 | 0% | -4%
N#Cc1c(NC2CCCCC2)nc(-c2ccco2)c2c1CCCC2 | 25µM* | 16µM*
SMILES | Cruzain noTriton | Cruzain Triton
Cc1nc2cnc(N(C)C)nc2n(Cc2ccc(F)cc2)c1=O | 13% | 12%
N=c1oc2cc(O)ccc2cc1C(=O)Nc1nc2ccccc2s1 | 20µM* | 13µM*
Cc1ccccc1C(=O)NC(=S)Nc1sc2c(c1C#N)CCCC2 | u | -4%
CCc1ccccc1NC(=O)c1nn(-c2ccc(C)cc2)c(=O)c2c1c1ccccc1n2C | 6% | -3%
C/C(=N\NC(=O)c1cc(Cl)ccc1O)c1ccc(Br)s1 | 10µM* | -6%
COC(=O)c1c(-c2ccccc2)csc1NC(=O)c1c(-c2ccccc2)noc1C | 20µM* | -3%
CCOc1cc2sc(N3CCC(C(=O)Nc4ccccc4Cl)CC3)nc2cc1Br | 7% | 0%
O=C(Nc1ccc2oc(-c3ccncc3)nc2c1)c1c(F)c(F)c(F)c(F)c1F | 10µM* | 3%
CCOC(=O)C1CCN(C(=O)Cn2nc(C)n3c(cc4sccc43)c2=O)CC1 | -10% | -4%
COCCn1c(=O)c(-c2ccccc2)nc2cnc(Nc3ccccc3)nc21 | 4% | 3%
CCCCCCCCCCCCCCC/C=C/[C@@H](O)[C@H](NC(=O)CCCCCCCCCCCCC)OC (tested in a mixture with another compound) | 2% | 3%
COC(=O)Cc1c(C)c2ccc(OCC(C)=O)c(C)c2oc1=O | 13% | -7%
O=c1c(N2CCc3ccccc3C2)csc2ccc(Br)cc12 | -7% | -8%
COc1cccc(-c2cc(C(F)(F)F)n3nc(C(=O)N4CCC5(CC4)OCCO5)cc3n2)c1 | u | -5%
CC(C)(C)c1ccc(C(=O)OC/C(O)=C(\C#N)c2nc3ccccc3s2)cc1 | 25µM* | -4%
O=C(COC(=O)c1ccc2ccccc2c1)Nc1ncc(C(F)(F)F)cc1Cl | -5% | 5%
